The supplement of paper PMC8253809
Where “and” joins values, the source holds several entries; their conditions need not be identical. Equal entries are not always repeated.

The compounds below were run on SUDIPGIV (diffuse intrinsic pontine glioma line) (assay: growth inhibition (% activity, log2 RLU normalised to DMSO / staurosporine); higher = more growth inhibition). Conditions: 33 µM.
Method in brief: (§1)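 Approved drugs, at a single final concentration of about 33 μM, were applied in triplicate to pHGG cell lines and H9-derived neural stem cells for 7 days at 37 °C, 5% CO2. The growth-inhibition value is the replicate median of log2-transformed CellTiter-Glo luminescence normalised per plate to % activity between solvent and positive control wells.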
With `NC[C@H](O)c1ccc(O)c(O)c1` the growth inhibition was 1.37%.
`CC[C@H](C)C(=O)O[C@H]1CCC=C2C=C[C@H](C)[C@H](CC[C@@H]3C[C@@H](O)CC(=O)O3)[C@H]21` was tested, and the growth inhibition was 15.3%.
`CNC[C@H](O)c1cccc(O)c1` gave a growth inhibition of 0.826%.
With `CC[C@@]1(O)C(=O)OCc2c1cc1n(c2=O)Cc2cc3c(CN(C)C)c(O)ccc3nc2-1` the growth inhibition was 48.4%.
`CC(=O)N[C@H]1[C@H]([C@H](O)[C@H](O)CO)OC(C(=O)O)=C[C@@H]1NC(=N)N` showed a growth inhibition of 1.46%.
`OC[C@H]1O[C@H](O[C@]2(CCl)O[C@H](CCl)[C@@H](O)[C@@H]2O)[C@H](O)[C@@H](O)[C@H]1Cl` gave a growth inhibition of -0.426%.
`C[C@]12CC[C@H](O)CC1=CC[C@@H]1[C@@H]2CC[C@]2(C)C(c3cccnc3)=CC[C@@H]12` showed a growth inhibition of 0.327%.
`CO[C@H]1O[C@@H]2O[C@@]3(C)CC[C@H]4[C@H](C)CC[C@@H]([C@H]1C)[C@@]24OO3` was tested, and the growth inhibition was 13.7%.
`CN(C)CCOc1ccc(/C(=C(/CCCl)c2ccccc2)c2ccccc2)cc1` showed a growth inhibition of 2.82%.
Work on `CCCCOc1ccc(OCCCN2CCOCC2)cc1` yielded a growth inhibition of 1.4%.
For `Cc1ccc(N(CC2=NCCN2)c2cccc(O)c2)cc1`, the growth inhibition was -4.67%.
With `COc1cc(C)c(/C=C/C(C)=C/C=C/C(C)=C/C(=O)O)c(C)c1C` the growth inhibition was 6.68%.
Work on `C[C@]12CCC(=O)C=C1CC[C@@H]1[C@@H]2[C@@H](O)C[C@@]2(C)[C@H]1CC[C@]2(O)C(=O)CO` yielded a growth inhibition of -0.15%.
Work on `C[C@@H](NCCCc1cccc(C(F)(F)F)c1)c1cccc2ccccc12` yielded a growth inhibition of 4.23%.
`Clc1ccc2c(c1)CCc1cccnc1C2=C1CCNCC1` gave a growth inhibition of -0.876%.
Work on `CCc1cc(C(N)=S)ccn1` yielded a growth inhibition of -0.99%.

The compounds below were run on SUDIPGVI (diffuse intrinsic pontine glioma line) in the same assay as above. Conditions: 33 µM.
Method in brief: as §1
`CCN[C@H]1CN(CCCOC)S(=O)(=O)c2sc(S(N)(=O)=O)cc21` gave a growth inhibition of 2.59%.
`C=C1CCC(O)CC1=CC=C1CCCC2(C)C1CCC2C(C)CCCC(C)(C)O` (stereo not given) gave a growth inhibition of -3.1%.
`O=c1c(-c2ccc(O)cc2)coc2cc(O)ccc12` was tested, and the growth inhibition was -1.44%.
For `CC(C)Cc1ccc(C(C)C(=O)O)cc1` (stereo not given), the growth inhibition was 2.09% and 0.812%.
`Cn1c(CNc2ccc(C(=N)N)cc2)nc2cc(C(=O)N(CCC(=O)O)c3ccccn3)ccc21` gave a growth inhibition of 0.719%.
`CC(C)C[C@H](NC(=O)[C@H](CCc1ccccc1)NC(=O)CN1CCOCC1)C(=O)N[C@@H](Cc1ccccc1)C(=O)N[C@@H](CC(C)C)C(=O)[C@@]1(C)CO1` showed a growth inhibition of 52%.
`C[N+](C)(C)CCCCCC[N+](C)(C)C` was tested, and the growth inhibition was -9.56%.
With `COc1cc(/C=C/C(=O)N2CCN(CC(=O)N3CCCC3)CC2)cc(OC)c1OC` the growth inhibition was -3.03%.
`O=C(CCCN1CC=C(n2c(=O)[nH]c3ccccc32)CC1)c1ccc(F)cc1` showed a growth inhibition of -2.84%.
Compound `Cc1nnc(C(C)C)n1C1C[C@H]2CC[C@@H](C1)N2CC[C@H](NC(=O)C1CCC(F)(F)CC1)c1ccccc1` (stereo in doubt) has a growth inhibition of -0.429%.
`CCCCC(=O)N(Cc1ccc(-c2ccccc2-c2nnn[nH]2)cc1)[C@H](C(=O)O)C(C)C` gave a growth inhibition of -0.599%.
`CCN(CC)C(=O)/C(C#N)=C/c1cc(O)c(O)c([N+](=O)[O-])c1` gave a growth inhibition of -0.299%.
`CN1CCC(=C2c3ccccc3C=Cc3ccccc32)CC1` was tested, and the growth inhibition was 1.48%.
Work on `CCCCC(=O)O[C@]1(C(=O)CO)[C@@H](C)C[C@H]2[C@@H]3CCC4=CC(=O)C=C[C@]4(C)[C@@]3(F)[C@@H](O)C[C@@]21C` yielded a growth inhibition of 2.82%.
`O=C1OC(CN2CCOCC2)CN1/N=C/c1ccc([N+](=O)[O-])o1` (stereo not given) showed a growth inhibition of -0.066%.
`NC[C@@H]1O[C@H](O[C@H]2[C@@H](O)[C@H](O[C@@H]3[C@@H](O)[C@H](N)C[C@H](N)[C@H]3O[C@H]3O[C@H](CN)[C@@H](O)[C@H](O)[C@H]3N)O[C@@H]2CO)[C@H](N)[C@@H](O)[C@@H]1O` gave a growth inhibition of -6.55%.
With `C[C@@H]1CN(c2c(F)c(F)c3c(=O)c(C(=O)O)cn(C4CC4)c3c2F)C[C@H](C)N1` the growth inhibition was -5.84%.
`NC[C@H]1O[C@H](O[C@H]2[C@H](O)[C@@H](O[C@H]3O[C@H](CO)[C@@H](O)[C@H](N)[C@H]3O)[C@H](N)C[C@@H]2N)[C@H](N)C[C@@H]1O` gave a growth inhibition of -0.514%.
Compound `Cn1c(=O)c2c(ncn2CC(O)CO)n(C)c1=O` (stereo not given) has a growth inhibition of 3.1%.
`C[C@@H](Oc1cc(-c2cnn(C3CCNCC3)c2)cnc1N)c1c(Cl)ccc(F)c1Cl` was tested, and the growth inhibition was 17.5%.
`CCC(=O)NCC[C@@H]1CCc2ccc3c(c21)CCO3` was tested, and the growth inhibition was 1.36%.
Work on `CO[C@H]1C[C@@H]2CC[C@@H](C)[C@@](O)(O2)C(=O)C(=O)N2CCCC[C@H]2C(=O)O[C@H]([C@H](C)C[C@@H]2CC[C@@H](OC(=O)C(C)(CO)CO)[C@H](OC)C2)CC(=O)[C@H](C)/C=C(\C)[C@@H](O)[C@@H](OC)C(=O)[C@H](C)C[C@H](C)/C=C/C=C/C=C/1C` yielded a growth inhibition of 3.49%.
In the case of `CC1(C)S[C@@H]2[C@H](NC(=O)[C@H](NC(=O)N3CCNC3=O)c3ccccc3)C(=O)N2[C@H]1C(=O)O`, the growth inhibition is reported as -1.06%.
Work on `NC[C@H](O)c1ccc(O)c(O)c1` yielded a growth inhibition of 3.2%.
For `CC[C@H](C)C(=O)O[C@H]1CCC=C2C=C[C@H](C)[C@H](CC[C@@H]3C[C@@H](O)CC(=O)O3)[C@H]21`, the growth inhibition was -4.05%.
`CNC[C@H](O)c1cccc(O)c1` gave a growth inhibition of 0.615%.
In the case of `CC[C@@]1(O)C(=O)OCc2c1cc1n(c2=O)Cc2cc3c(CN(C)C)c(O)ccc3nc2-1`, the growth inhibition is reported as 7.54%.
`CC(=O)N[C@H]1[C@H]([C@H](O)[C@H](O)CO)OC(C(=O)O)=C[C@@H]1NC(=N)N` showed a growth inhibition of 2.82%.
`OC[C@H]1O[C@H](O[C@]2(CCl)O[C@H](CCl)[C@@H](O)[C@@H]2O)[C@H](O)[C@@H](O)[C@H]1Cl` gave a growth inhibition of -3.09%.
Work on `C[C@]12CC[C@H](O)CC1=CC[C@@H]1[C@@H]2CC[C@]2(C)C(c3cccnc3)=CC[C@@H]12` yielded a growth inhibition of -2.29%.
With `CO[C@H]1O[C@@H]2O[C@@]3(C)CC[C@H]4[C@H](C)CC[C@@H]([C@H]1C)[C@@]24OO3` the growth inhibition was 1.25%.
For `CN(C)CCOc1ccc(/C(=C(/CCCl)c2ccccc2)c2ccccc2)cc1`, the growth inhibition was 0.578%.
For `CCCCOc1ccc(OCCCN2CCOCC2)cc1`, the growth inhibition was 1.31%.
`Cc1ccc(N(CC2=NCCN2)c2cccc(O)c2)cc1` showed a growth inhibition of -4.28%.
`COc1cc(C)c(/C=C/C(C)=C/C=C/C(C)=C/C(=O)O)c(C)c1C` gave a growth inhibition of 4.93%.
In the case of `C[C@]12CCC(=O)C=C1CC[C@@H]1[C@@H]2[C@@H](O)C[C@@]2(C)[C@H]1CC[C@]2(O)C(=O)CO`, the growth inhibition is reported as 3.46%.
`C[C@@H](NCCCc1cccc(C(F)(F)F)c1)c1cccc2ccccc12` was tested, and the growth inhibition was -0.119%.
Work on `Clc1ccc2c(c1)CCc1cccnc1C2=C1CCNCC1` yielded a growth inhibition of -0.303%.
`CCc1cc(C(N)=S)ccn1` was tested, and the growth inhibition was -3.57%.
